Inconclusive results are not listed. Calls of active or inactive are those of the source. Calls follow the shape of the dose curve; as a rule, active = well fitted curve in either direction with a large enough effect (not every such curve was filed as active); inconclusive = small, poorly fitted or top-dose-only effect, or another doubt; inactive = flat fitted curve, though single readings scatter.
Assay: AP1 Signaling Pathway (AID 357);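 also: ME-180 reporter cells stimulated with EGF at its EC50 level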
Conditions: ME-180 (cervical carcinoma) AP-1-bla reporter, EGF-induced, beta-lactamase ratio, 5 h; at 17.2 µM (top of the series) unless noted
Summary of the method: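 AP-1-bla ME-180 cells, Opti-MEM + 0.5% dialyzed FBS, plated overnight 37 °C. Cpd titration + EC50 EGF, 5 h 37 °C. CCF4 2.5 h RT; ex 405, em 460/530 ratio → %activity, AC50.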
% is scaled to controls: 0 for no effect and ±100 for the full control effect.

Activity change, negative = inhibition, inactive:
CCN(CC)c1ccc(C2Nc3cccc4cccc(c34)N2)c(O)c1 -17.3%
COc1ccccc1-c1nnc2n1N=C(c1ccc(O)c(O)c1)CS2 10.7%
CC(=O)O[C@H]1C(=O)[C@]2(C)[C@H]([C@H](OC(=O)c3ccccc3)[C@]3(O)C[C@H](OC(=O)[C@H](O)[C@@H](NC(=O)c4ccccc4)c4ccccc4)C(C)=C1C3(C)C)[C@]1(OC(C)=O)CO[C@@H]1C[C@@H]2O -5.19%
COc1ccc(/C=N/n2cncn2)cc1CSc1ccccn1 -9.09%
COc1ccc(CSc2nnc3n(C)c(=O)c4c5c(sc4n23)CCCC5)cc1 -2.6%
CC(C)CC(NC(=O)OC(C)(C)C)C(=O)NCc1ccccc1 (stereo not given) -7.56%
CN(CCOC(=O)c1cccc(Br)c1)C(C)(C)C 9.82%
Cc1ccc(CNC(=O)c2cc3c(=O)n4ccccc4nc3n(CC3CCCO3)c2=N)cc1 (stereo not given) 20.6%
CN(C)CCCO[C@H]1[C@H]([C@H](O)CO)O[C@H]2OC(C)(C)O[C@@H]21 6.88% [at 38 µM]
CCOC(=O)C(O)(C1C(=O)CC(C)(C)CC1=O)C(F)(F)F (stereo not given) 10.7%
CCCCN(CCCC)C(=O)CSc1nnc2n(C)c(=O)c3c4c(sc3n12)CCCC4 -8.91%
CCCCCCOc1ccc(C(=O)n2cnc(N)n2)cc1 -12.8%
CC[C@H](C)[C@@H]1O[C@]2(CC[C@@H]1C)C[C@H]1C[C@H](CC=C(C)[C@@H](O[C@@H]3C[C@H](OC)[C@H](O[C@@H]4C[C@H](OC)[C@H](O)[C@H](C)O4)[C@H](C)O3)[C@@H](C)C=CC=C3CO[C@@H]4[C@@H](O)C(C)=C[C@@H](C(=O)O1)[C@]34O)O2 -26.8%
COc1ccc(Nc2oc(-c3cccs3)nc2C#N)cc1 -23.7%
CCOC(=O)CSc1nc(N)c(C#N)c(-c2ccc(OC)cc2)c1C#N -27.1%
Cc1nc(N2CCN(Cc3ccccc3)CC2)c(C#N)c2c1COC(C)(C)C2 -29.1%
CNC(=O)Nc1cccc(NC(=O)NC)n1 13%
CCCCNC(=O)C(C#N)c1nc2ccccc2nc1N1CCN(Cc2ccc3c(c2)OCO3)CC1 (stereo not given) -18.8%
O=S(=O)(c1ccc(Cl)cc1)N1CCC(N2CCCCCC2)CC1 9.12%
CC1(C)Cc2c(C#N)c(OCC(=O)c3ccccc3)nc(-c3ccoc3)c2CO1 20.6%
CCCCSc1nnc2n(CCc3ccccc3)c(=O)c3c4c(sc3n12)COC(C)(C)C4 -9.1%
CCCCCCCCCC(=O)N[C@@H](CN1CCOCC1)[C@@H](O)c1ccccc1 5.88% [at 38 µM]
CCCCCCCCCCCCCCCCCC(=O)NC[C@@H](COP(=O)([O-])OCC[N+](C)(C)C)OCC -12.5% [at 38 µM]
CC[C@H]1OC(=O)C[C@@H](O)[C@H](C)[C@@H](O[C@@H]2O[C@H](C)C[C@H](N(C)C)[C@H]2O)[C@@H](CC=O)C[C@@H](C)C(=O)C=C[C@]2(C)O[C@H]2[C@@H]1C 1.65%
CCN1CCc2c(C#N)c(N3CCOCC3)nc(NCc3ccccc3)c2C1 1.6%
N#Cc1cc(Oc2cccc3cccnc23)c(-n2nnc3ccccc32)cc1C#N 11.4%
CCCc1cc(Nc2c(C)n(C)n(-c3ccccc3)c2=O)n2c(nc3ccccc32)c1C#N -3.24%
Cn1c(N2CCOCC2)nc2c1c(=O)n(Cc1ccc(Cl)cc1)c(=O)n2C 1.13%
C[C@]12CC[C@@H]3c4ccc(O)cc4CC[C@H]3[C@@H]1CC[C@@H]2OC(=O)CCC(=O)O -5.44%
C(=N\n1cnnc1)/c1ccccn1 1.5%
CCOC(=O)CSC1=C(C#N)C(=O)NC(c2ccc(OC)c(OC)c2)S1 (stereo not given) -12.5%
COc1ccc(CCCNC(=O)CC#N)cc1OC 13.8%
Fc1ccccc1-c1nc(NCCCN2CCOCC2)c2ccccc2n1 0.19%
CN(C)CCCOC(=O)c1ccc(Cl)cc1Cl 13.3%
Cn1c(OCc2cccnc2)nc2c1c(=O)n(Cc1ccc(Br)cc1)c(=O)n2C -26.8%
CCC(=O)Oc1ccc(C(CC)C(CC)c2ccc(OC(=O)CC)cc2)cc1 (stereo not given) -8.93%
CSC1=C(C#N)C(c2ccc(C)s2)CC(=O)N1 (stereo not given) -7.45%
CCCc1nc(NC2CCCCC2)c(C#N)c2c1COC(C)(C)C2 16.4%
COc1ccc(-c2nn3c(COc4ccccc4)nnc3s2)cc1OC -9.35%
CC1(C)Cc2c(C#N)c(NCC3CCCO3)nc(-c3ccco3)c2CO1 (stereo not given) -9.98%

From PubChem BioAssay (NCATS)
